# Out of some 41,000 compounds screened, about 190 (0.46%) were called active. This is one part of a sample in which actives are shown more often than they occur. Unmarked numbers belong to inactive results.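 Rule for the calls: active = viability at or below the median of all test compounds minus 3 SD, in both replicates if run twice (cut at about 45% in these data); inconclusive = duplicate replicates that disagree with each other; inactive = viability above that cutoff in every replicate.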
# Assay: SK-BR-3 proliferation inhibitors, primary screen, cell-based, human, 24 h (AID 847);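 note: 100% = median untreated cell wells and 0% = median positive control drug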
# Details: SK-BR-3 viability, CellTiter-Glo ATP luminescence, at 10 µM, stronger effect = lower value
row,Compound,viability
1,O=C(NC(c1ccccc1)c1ccccc1)N1CCN(CCO)CC1,93%
2,CC(=O)CSc1nnc(CSc2ncccn2)n1C1CCCCC1,77.2%
3,Cc1sc2c(c1C)c(=O)n(-c1ccccc1)c1nncn21,90.1%
4,C=CCNC(=O)c1ccc(C)c(Br)c1,74.5%
5,O=C1Nc2ccccc2C12Nc1ccccc1S2 (stereo not given),75.9%
6,CC(=O)Oc1cccc(N2C(=O)C3CC=C(Cl)CC3C2=O)c1 (stereo not given),73.3%
7,O=C1CCC(=O)N1CCOP1(=O)COc2ccccc2OC1,98.7%
8,Cc1ccc(S(=O)(=O)NCc2nc3ccccc3c(=O)n2N)cc1,87.3%
9,CCc1nc2oc3ccccc3c(=O)c2c(=O)n1Cc1ccc(OC)cc1,84.3%
10,Cc1cc(O)ccc1-c1cnc2ccccc2n1,92.4%
11,O=C(c1cccs1)N1CCN(C(=O)N2CCOCC2)CC1,119%
12,CC(=O)Nc1ccc(S(=O)(=O)Nc2cccc(NC(=O)C(C)(C)C)c2)cc1,84.7%
13,CC(=O)N(CN1C(=O)C2CC=CCC2C1=O)c1cccc(Cl)c1 (stereo not given),102%
14,COC(=O)COc1ccc2oc(=O)cc(C)c2c1,87%
15,C=CCSC1=C(C#N)C(c2cc(Br)c(O)c(OC)c2)CC(=O)N1 (stereo not given),86.3%
16,O=C(Oc1ccccc1)c1ccc2nccnc2c1,80.4%
17,O=C(NCC1CCCO1)C(C(=O)c1ccccc1)n1cc(Cl)ccc1=O (stereo not given),87.7%
18,O=C(Nc1nn(Cc2ccccc2F)cc1Br)c1cccs1,98.6%
19,Cc1cc(C)c(NC(=O)CS(=O)CC(=O)Nc2cccnc2)c(C)c1 (stereo not given),79.8%
20,O=C(Nc1c(C(=O)N2CCCCC2)cnn1-c1ccccc1)c1ccco1,81.5%
21,O=C(CCCC(=O)N(CC(=O)NC1CCCC1)Cc1ccccc1Cl)Nc1ccccn1,73.7%
22,c1cnc(NC2C3CC4CC(C3)CC2C4)nc1 (stereo not given),98.3%
23,Cc1cc(C)cc(NC(=O)N2CCC(NC(=O)c3ccc(F)cc3)CC2)c1,103%
24,COc1ccc(OC)c(NC(=O)CSc2nc(N)c(-c3ccccc3)c(=O)[nH]2)c1,98.9%
25,COCCCNC(=O)COc1cc(C)c(Cl)c(C)c1,104%

row,Compound,viability
1,CC(C)NS(=O)(=O)c1ccc(OCC(=O)Nc2ccc3c(c2)OCCO3)cc1,86.3%
2,CCCN1C(=O)C(NC(C)=O)c2cc(OC)ccc21 (stereo not given),88.1%
3,CCCC(C)n1[nH]c(=O)c2c(C)cc(C)nc21 (stereo not given),87%
4,Cc1cc(C)c2cc(CN(Cc3cccs3)Cc3nnnn3CC3CCCO3)c(=O)[nH]c2c1 (stereo not given),83.1%
5,CC(C)OC(=O)c1sc2nc3c(cc2c1N)C(=O)CCC3,70.8%
6,CCCCNc1nc2c(c(=O)[nH]c(=O)n2C)n1CCOc1ccccc1,114%
7,O.O.O.O=S(=O)([O-])OC[C@H]1O[C@@H](O[C@]2(COS(=O)(=O)[O-])O[C@H](OS(=O)(=O)[O-])[C@@H](OS(=O)(=O)[O-])[C@@H]2OS(=O)(=O)[O-])[C@H](OS(=O)(=O)[O-])[C@@H](OS(=O)(=O)[O-])[C@@H]1OS(=O)(=O)[O-].[Al],89.7%
8,Cc1ccc(C(=O)NCCNS(=O)(=O)c2ccccc2)cc1,104%
9,Cc1cc(C(F)(F)F)c(C#N)c(SCC(=O)NC2CC2)n1,109%
10,COc1ccccc1-n1nnnc1S(=O)(=O)Cc1ccc(Cl)cc1,95.1%
11,N#Cc1c(NC(=O)CSc2nc3ccccc3c(=O)n2Cc2ccco2)sc2c1CCCC2,72.2%
12,Fc1ccc(OCc2nn3c(Cn4nnc5ccccc54)nnc3s2)cc1,59.8%
13,CC(C(=O)O)N1C(=O)c2cccc3cccc1c23 (stereo not given),91.2%
14,CCOC(=O)N1CCN(C(=O)CN(c2ccc(C)c(C)c2)S(=O)(=O)c2ccccc2)CC1,124%
15,Cc1nc2nc(COc3ccccc3)[nH]n2c(=O)c1Cc1ccccc1,85.2%
16,Cc1nc2cc(-c3ccc(F)cc3)nn2c(N2CCOCC2)c1C,89.5%
17,CN1CCN(CC(=O)C23CC4CC(CC(C4)C2)C3)CC1,122%
18,O=C(CSc1nc(-c2ccco2)cc(C(F)(F)F)n1)N1CCc2ccccc2C1,113%
19,O=C(CSc1nnc(Cc2ccccc2)n1-c1ccccc1)N1CCOCC1,87.4%
20,COc1cccc(-c2nc(S(=O)(=O)c3ccccc3)c(N3CCOCC3)o2)c1,83.1%
21,O=C(Cn1c(-c2ccc(Cl)cc2)noc1=O)N1CCN(c2ccccc2F)CC1,88.1%
22,CCc1ccccc1NC(=O)CSc1nnc([C@@H](NC(=O)OC(C)(C)C)C(C)CC)o1 (stereo not given in full),89.6%
23,Cc1nc(NCCN)c(C#N)c2c1COC(C)(C)C2,85.4%
24,Cn1c(SCC(=O)Nc2cccc(NC(=O)c3cccs3)c2)nnc1-c1ccncc1,91.4%
25,CC(c1ccccc1)n1c(NCCCn2ccnc2)nc2c1c(=O)[nH]c(=O)n2C (stereo not given),62.8%

row,Compound,viability
1,Cc1cc(C)n2nc(C(=O)Oc3ccc4c(c3)OCO4)nc2n1,86.1%
2,O=C(Nc1ccon1)c1sc2ccccc2c1Cl,122%
3,CC(C)=C(NC(=O)c1ccco1)C(=O)NCCc1nc2ccccc2[nH]1,122%
4,CCN(CC)C(=O)CSc1nnc(-c2cccc(OC)c2)o1,88.1%
5,c1ccc(-c2nnc(SCc3nc4ccccc4[nH]3)o2)cc1,70.7%
6,CCOC(=O)Cc1csc(NC(=O)CSc2nc(C)cc(=O)[nH]2)n1,43.4% (active)
7,Clc1ccc(CSc2nnc([C@@H]3CCCN3)o2)cc1,80.8%
8,Cc1ccc2cc(C#N)c(SCC(=O)NCC3CCCO3)nc2c1C (stereo not given),82.7%
9,COCCNC(=O)c1ccccc1-c1nc(-c2ccccc2Cl)no1,94.6%
10,CCCCn1c(SCC(=O)N2CCC(C(=O)OCC)CC2)nc2cc(S(N)(=O)=O)ccc21,89.6%
11,CCCOC(=O)C1=C(C)NC2=C(C(=O)C(C(=O)OC)C(C)C2)C1c1ccc(N(C)C)cc1 (stereo not given),89%
12,O=C(Nc1nc2cc3c(cc2s1)OCCO3)c1cccc(S(=O)(=O)N2CCOCC2)c1,79.5%
13,O=S(=O)(NCCNS(=O)(=O)c1ccccc1)c1ccccc1,87.2%
14,O=C(c1ccco1)N1CCN(C(=O)C2c3ccccc3Oc3ccccc32)CC1,99.4%
15,Cc1ccc(C(C)C)c(OCc2nnc(SCC(=O)Nc3nccs3)n2C)c1,92.6%
16,COc1ccc(S(=O)(=O)N2CCC(C(=O)N3CCOCC3)CC2)cc1OC,101%
17,O=C(OC(C(=O)NC1CCCC1)c1ccc(F)cc1)c1ccno1 (stereo not given),107%
18,Cc1cccc(N2CC(C)Cn3c2nc2c3c(=O)n(CC(=O)OCc3ccccc3)c(=O)n2C)c1 (stereo not given),72.3%
19,CCOc1ccccc1N(CC(=O)Nc1ccccc1C(=O)OC)S(C)(=O)=O,114%
20,COC(=O)Nc1c(C)n(C)n(-c2ccccc2)c1=O,104%
21,COc1ccc(CSc2nc(N3CCOCC3)c3c(c2C#N)CC(C)(C)OC3)cc1,76.6%
22,CCCC(NS(=O)(=O)c1ccc(OC)cc1)C(=O)O (stereo not given),97.5%
23,NC(=O)C1CCN(C2OC(=O)c3ccccc32)CC1 (stereo not given),93.2%
24,COC(=O)C1(S(=O)(=O)C2(C(=O)OC)CCCC2)CCCC1,105%
25,Cc1ccc(C)c(NC(=O)C2CCCN2C(=O)OC(C)(C)C)c1 (stereo not given),102%

row,Compound,viability
1,O=C(Cn1c(=O)sc2ccccc21)Nc1ccc2c(c1)OCCO2,78.4%
2,CC(C)OCCCNc1nc2c(c(=O)n(Cc3ccccc3F)c(=O)n2C)n1C,68.2%
3,Cc1cc(Br)ccc1NC(=O)C1CCCO1 (stereo not given),75.5%
4,CCC(=O)Nc1cccc(NC(=O)CSc2nnnn2C2CCCC2)c1,69%
5,CN1CCN(S(=O)(=O)c2ccc(NC(=O)c3ccco3)cc2)CC1,85.4%
6,CC(C)C(NC(=O)c1cccc(S(=O)(=O)N2CCOCC2)c1)C(=O)NCCc1ccccn1 (stereo not given),84.8%
7,CC(=O)CCS(=O)(=O)c1ccc(C)c(C)c1,73.8%
8,Cc1ccccc1NC(=O)c1cnn(-c2ccccc2)c1NC(=O)c1ccco1,117%
9,Cc1ccc(C(=O)CS(C)(=O)=O)cc1,90.6%
10,COc1ccccc1N1CCN(C(=O)c2ccc(S(=O)(=O)N3CCCCC3)cc2)CC1,123%
11,O=S(=O)(O)c1nc2ccccc2n1Cc1ccc(Cl)cc1Cl,98.8%
12,O=c1[nH]c(-c2ccccc2)c(-c2ccccc2)[nH]1,96.3%
13,CC(=O)Nc1cccc2c1[n+]([O-])c(C)c(C)[n+]2[O-],115%
14,CSc1nc(O)c(Cc2ccccc2)c(=O)[nH]1,88.2%
15,CN(C)Cc1c(C#N)c2ccccc2n1C,99.7%
16,CCN1C(=O)CS/C1=N\c1nccs1,96%
17,CCOc1cc(/C=N/O)cc(Br)c1OC,90.1%
18,Cc1ccc2c(c1)c1ncn(CCC3=CCCCC3)c(=O)c1n2C,85.3%
19,CCN(CC)P(=O)(/C(Cl)=C\Nc1c(C)n(C)n(-c2ccccc2)c1=O)N(CC)CC,104%
20,O=C(NCc1cccnc1)c1cn(-c2ccccc2)nc1-c1cccs1,74.3%
21,Cc1ccc(NC(=O)Cn2nc(C)c3ccccc3c2=O)c(C)c1,112%
22,COCCCNC(=O)c1c(F)c(F)c(F)c(F)c1F,79.3%
23,Cc1ccc(S(=O)(=O)NCC(=O)OCC(=O)N2CCc3ccccc32)cc1,75.8%
24,c1ccc(-n2ncc3c(N4CCCC4)ncnc32)cc1,86.5%
25,CCOC(=O)c1ccc(N2C(=O)CC(N3CC(C)OC(C)C3)C2=O)cc1 (stereo not given),82.9%
